{
  "source": "paper PMC5540273",
  "about": "(PLoS ONE, 2017);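 note: KINOMEscan kinase panel screen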",
  "data": [
    {"tested_on": "LCK", "details": "concentration: 1 μM, replicates: in singlicate; n = 1", "units": {"%Inh": "%"}, "values": [
      {"smiles": "Nc1ncnc2c1nc(-c1ccccc1)n2-c1ccccc1", "note": "[SKF-97293]", "%Inh": 6},
      {"smiles": "CC(=O)Nc1nc2cnc(Nc3cc(NC(=O)c4cccc(C5(C#N)CC5)c4Cl)ccc3C)nc2s1", "%Inh": 91.1},
      {"smiles": "c1ccc(Oc2ccc(Nc3ccnc4cc(-c5ccc(CNCCN6CCOCC6)o5)ccc34)cc2)nc1", "note": "[GW567145]", "%Inh": 78},
      {"smiles": "Cn1cc(-c2[nH]c3cc(NC(=O)[C@H](N)C4CCCCC4)cc4c3c2C=NNC4=O)cn1", "%Inh": 90.7},
      {"smiles": "CC(C)c1nc(-c2cccc(NS(=O)(=O)c3c(F)cccc3F)c2F)c(-c2ccnc(Nc3ccc(N4CCOCC4)nc3)n2)s1", "note": "[GSK2008607]", "%Inh": 99.8},
      {"smiles": "COc1cc(Nc2nccc(-c3c(-c4cccc(NC(=O)c5c(F)cccc5F)c4)nn4ccccc34)n2)cc(OC)c1OC", "note": "[GSK323521]", "%Inh": 23},
      {"smiles": "COc1cc(Nc2nccc(N3CCC(NC(=O)c4cc5ccccc5s4)C3)n2)cc(OC)c1OC", "note": "(stereo not shown) [GSK1379760]", "%Inh": 29},
      {"smiles": "Fc1ccc(-c2ncn(C3CCNCC3)c2-c2ccnc(Oc3ccc(-c4ccccc4)cc3)n2)cc1", "note": "[SB-245391]", "%Inh": 0},
      {"smiles": "COc1cc2c(cc1OCCN1CCNCC1)ncc1c3ccc(C#N)cc3[nH]c21", "%Inh": 45},
      {"smiles": "Cl.Cl.NCC(NCc1ccc(-c2ccnc3[nH]ccc23)s1)c1ccccc1", "note": "(stereo not shown) [GSK1321565]", "%Inh": 16},
      {"smiles": "O=c1[nH]cc(-c2ccc(N3CCOCC3)cc2)c2sc(-c3cn[nH]c3)cc12", "note": "[GSK2276055]", "%Inh": 9},
      {"smiles": "O=C(Nc1cccc(-c2nn3ccccc3c2-c2ccnc(Nc3cccc(F)c3)n2)c1)c1c(F)ccc(F)c1Cl", "note": "[GSK357952]", "%Inh": 99.1},
      {"smiles": "COC(=O)Nc1nc2cc(Oc3ccc(NC(=O)Nc4cc(C(F)(F)F)ccc4F)cn3)ccc2[nH]1.Cl.Cl", "note": "[GW681170]", "%Inh": 92.9},
      {"smiles": "COCCOCCOc1cc2ncc3c4ccc(C#N)cc4[nH]c3c2cc1OC", "%Inh": 35},
      {"smiles": "c1ccc(-c2n[nH]cc2Nc2ccnc3ccccc23)nc1", "note": "[GW694077]", "%Inh": 0},
      {"smiles": "C[C@@H](Oc1cc(-n2cnc3cc(-c4ccnc(NCCS(C)(=O)=O)c4)ccc32)sc1C(N)=O)c1ccccc1Cl", "note": "[GSK907232]", "%Inh": 67},
      {"smiles": "CN1CCN(CCCNc2nccc(-c3c(-c4ccc(F)cc4)nn4cc(C(F)(F)F)ccc34)n2)CC1", "note": "[GW621581]", "%Inh": 36},
      {"smiles": "Oc1cc(Nc2ccnc3cc(I)ccc23)ccc1F", "note": "[GW552771]", "%Inh": 78},
      {"smiles": "COc1ccc(-c2coc3ccc(-c4nnc(SCc5ccc(OC)c(C(F)(F)F)c5)o4)cc23)cc1", "%Inh": 0},
      {"smiles": "Cl.c1ccc(-c2ccc3c(Nc4ccc5[nH]ncc5c4)ccnc3c2)nc1", "note": "[GW440137]", "%Inh": 42},
      {"smiles": "COc1ccc(CNC(=O)NC2CCN(c3ccnc(Nc4ccc(F)cc4)n3)CC2)cc1", "note": "[GSK1379788]", "%Inh": 8},
      {"smiles": "Cn1cc(-c2ccc3c(c2)CCN3C(=O)Cc2cccc(Cl)c2)c2c(N)ncnc21", "note": "[GSK2606590]", "%Inh": 44},
      {"smiles": "Cl.NC(=O)c1cccc(Nc2nccc(Nc3ccc(Oc4c(Cl)cccc4Cl)c(Cl)c3)n2)c1", "note": "[GW659009]", "%Inh": 54},
      {"smiles": "Cc1ccc(F)c(C(=O)Nc2cccc(-c3nn4ccccc4c3-c3ccnc(Nc4cccc(F)c4)n3)c2)c1F", "note": "[GSK361061]", "%Inh": 97.1},
      {"smiles": "Cc1occc1-c1ncc(OC[C@@H](N)Cc2c[nH]c3ccccc23)cc1-c1ccc2[nH]nc(C)c2c1.O=C(O)C(F)(F)F", "note": "[GSK682037]", "%Inh": 98.2},
      {"smiles": "Cc1cccc(Nc2nc(N[C@H]3CCNC3)ncc2C(N)=O)c1.Cl", "note": "[GSK2197149]", "%Inh": 40},
      {"smiles": "CN(c1ccc(NC(=O)Nc2cc(C(F)(F)F)ccc2F)cc1)c1ccnc(Nc2ccc(S(N)(=O)=O)cc2)n1", "note": "[GW809893]", "%Inh": 99.6},
      {"smiles": "CNC(=O)c1ccccc1Nc1nc(Nc2ccc(N3CCOCC3)cc2)ncc1Cl.Cl", "note": "[GSK1576028]", "%Inh": 99.6},
      {"smiles": "Cl.Cl.NCC(NC(=O)c1cc(-c2ccccc2)c(-c2ccnc3[nH]ccc23)s1)c1ccccc1", "note": "(stereo not shown) [GSK1321561]", "%Inh": 87},
      {"smiles": "NCCCC(NC(=O)c1cc(Br)c(-c2ccnc3[nH]ccc23)s1)c1ccccc1.O=C(O)C(F)(F)F.O=C(O)C(F)(F)F", "note": "(stereo not shown) [GSK1287544]", "%Inh": 9},
      {"smiles": "O=C(Nc1cccc(Oc2ccc3nc(NC(=O)C4CC4)cn3n2)c1)c1ccccc1C(F)(F)F", "%Inh": 72}
    ]}
  ]
}
